Measured values from PubChem BioAssay (NCI).
The panel holds about 83,000 compounds, 20% with a hit somewhere; the sample as a whole holds those more often.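 How to read the values: 0–100, growth inhibition (40 = 60% inhibited); 0, no net growth; -100 to 0, cell death (-40 = 40% of starting cells died; -100 = all dead).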 A number with no mark means an inactive call. Active and inactive are the calls of the source. How the source made its calls: active means growth percent below 10; inactive means the rest.

These molecules were tested on MDA-MB-468 breast (assay: NCI-60 one-dose screen, 48 h (100 = growth as untreated, 0 = no growth, -100 = all killed)). Conditions: 10 µM unless noted.

Compound	growth
O=c1[nH]cnc2nc[nH]c12	100%
COC(=O)/C=C1/CCCCC1(C)C(=O)OC (stereo not given)	103%
COc1ccc([C@H]2[C@H](O)C(=O)N2c2cc(OC)c(OC)c(OC)c2)cc1Cl	10.9%
CCOC(=O)CC1C(COC(=O)NC)OC(n2cnc3c(NC(=O)Nc4ccccc4)ncnc32)C1O[Si](C)(C)C(C)(C)C (stereo not given)	61.9%
C[C@@H]1CN(c2ccc3ncc(C#Cc4cncc(C(=O)Nc5ccc(CN6CCN(C)CC6)c(C(F)(F)F)c5)c4)n3n2)C[C@H](C)O1	-76.7% (active)
CC(O)CN(CC(C)O)N(CC(C)O)CC(C)O (stereo not given)	105%
C1=C[C@H]2O[C@@H]1c1ccc3[nH]ccc3c12	76.2%
CSc1nc2nc3c(nc2c(=O)n1C)C(=O)c1ccccc1C3=O	-58.4% (active)
Nc1ccc(C2=NN(C(=O)c3cc(-c4ccc(Cl)cc4)nc4ccccc34)C(c3ccccc3)C2)cc1 (stereo not given)	7.91% (active)
COC(=O)/C(CCC=C(C)C)=C1\[C@@H](OC(C)=O)C[C@@]2(C)[C@H]1C[C@@H](O)[C@H]1[C@@]3(C)CC[C@H](NCCCNCCCCNCCCN)[C@@H](C)[C@@H]3CC[C@@]12C	78.5%
O=C(CCCCl)NNc1nccc(Nc2ccc(S(=O)(=O)Nc3ccncc3)cc2)n1	116%
COC(=O)N[C@H]1CCc2c(Cl)c(OC)c(OC)c(OC)c2-c2ccc(SC)c(=O)cc21	-18.8% (active)
CCCn1ccnc1C(O)c1ccc(OCc2ccccc2)c(OC)c1 (stereo not given)	90.5%
COC(=O)c1nc(-c2ccc(C)cc2)oc1Sc1ccc(C)cc1	121%
Nc1ccc2c(c1)Cc1cc(N)c(N)cc1-2	76.6%
COc1ccc(Nn2c(SCC(=O)Nc3nc(-c4ccc(Cl)cc4)cs3)nc(C)c2C)cc1	26.2%
CCOC(=O)/C(C#N)=C1/NNC(=Nc2cccnc2)S1	95.3%
Nc1nc(N)c2c(n1)NC(c1ccc(C(F)(F)F)cc1)CC(c1ccc(Nc3nc(NCCO)nc(N4CCOCC4)n3)cc1)=N2 (stereo not given)	68.3%
CCCCCSB(SCCCCC)c1ccccc1	102%
N=C(N)SCc1cccc2c(CSC(=N)N)cccc12	108%
CCCCCc1ccc(S(=O)(=O)Nc2cccc(-c3csc(NC(=O)CN4CCN(CCO)CC4)n3)c2)cc1	84.8%
O=C(Nc1cccc(N=Cc2c(O)ccc3ccccc23)c1)c1ccccc1	98.9%
c1ccc(-c2c(-c3ccccc3)[n+](Cc3ccc4ccccc4c3)c(-c3cccc4ccccc34)n2Cc2ccc3ccccc3c2)cc1	-62.3% (active)
CNc1ccc(NC)c2c1C(=O)c1ccccc1C2=O	-7.38% (active)
CCn1c(SCC(=O)Nc2cccc(C(=O)/C=C/c3ccc(Br)cc3)c2)nc2ccccc2c1=O	86.6%
